Data taken from PubChem BioAssay (NCI).
This is part of a sample that, as a whole, favours compounds with a hit. Of some 79,000 tested, about 15% had one in any assay. Rule as the data show it: active = growth inhibition above about 70%; inactive = the rest. Where a SMILES comes first, the peptide text is derived from it. The star is where a group is joined. Trt = c1ccc(C(c2ccccc2)(c2ccccc2)*)cc1; Benzhydryl = c1ccc(C(c2ccccc2)*)cc1; Cbz = O=C(OCc1ccccc1)*

Legend:
[1] = NCI Yeast Anticancer Drug Screen. Data for the rad50 strain (AID 155);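 also: 0% = growth of vehicle-only cultures of the same strain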; conditions: S. cerevisiae rad50 strain growth inhibition; at 50.0 µM; stronger effect = higher value
Method in brief: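 Yeast carrying a defined DNA repair defect were exposed to test compounds, and growth was compared with vehicle-treated controls to give percent inhibition.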

[2] = NCI Yeast Anticancer Drug Screen. Data for the mec2-1 strain (AID 157); conditions: S. cerevisiae mec2-1 strain, at 50.0 µM, stronger effect = higher value
Method in brief: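 Mutant yeast (mec2-1) grown with compound; growth inhibition relative to vehicle control reported.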

[3] = NCI Yeast Anticancer Drug Screen. Data for the sgs1 mgt1 strain (AID 161);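 also: 0% = growth of cultures given vehicle only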; conditions: S. cerevisiae sgs1 mgt1 strain, at 50.0 µM, stronger effect = higher value
Method in brief: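 Yeast cells carrying a defined DNA-repair defect were exposed to test compounds. Growth inhibition was measured relative to vehicle-treated controls.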

[4] = NCI Yeast Anticancer Drug Screen. Data for the cln2 rad14 strain (AID 165);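 also: 0% = growth equal to vehicle treated cultures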; conditions: S. cerevisiae cln2 rad14 strain, at 50.0 µM, stronger effect = higher value
Method in brief: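 Readout is yeast growth inhibition versus vehicle-treated controls, using a strain with cln2 and rad14 alterations exposed to compound.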

[5] = NCI Yeast Anticancer Drug Screen. Data for the bub3 strain (AID 167); conditions: S. cerevisiae bub3 mutant strain, at 50.0 µM, stronger effect = higher value
Method in brief: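 Compounds were applied to a genetically altered yeast strain carrying a cell-cycle control defect. Growth inhibition was scored against vehicle-treated controls.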

[6] = NCI Yeast Anticancer Drug Screen. Data for the mlh1 rad18 strain (AID 175); conditions: S. cerevisiae mlh1 rad18 strain growth inhibition; at 50.0 µM; stronger effect = higher value
Method in brief: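 Genetically defined yeast (DNA repair-deficient) exposed to compounds; growth inhibition determined relative to vehicle.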

Measured: growth inhibition

CC(=O)NC1C(O)C(O)C(CO)OC1n1ncc(=O)[nH]c1=O (stereo not drawn)
inactive: [1] 13.1% | [2] 22.8% | [3] -14.2% | [4] -18.9% | [5] -20.4% | [6] -37.9%

C/C(=C/CNc1ncnc2c1ncn2CCC(=O)O)CO
inactive: [1] -22.4% | [2] 12.5% | [3] -31.7% | [4] 1.65% | [5] 1.7% | [6] -0.5%

CCN(CC)CC(O)c1ccc2c(ccc3ccccc32)c1 (stereo not drawn)
inactive: [1] 12.5% | [2] -5% | [3] 9.2% | [4] -32% | [5] -3.45% | [6] 12%

CCOC(=O)C1=C(c2ccccc2)NC(c2ccccc2)=C(C(=O)OCC)c2c1c(=O)cc[nH]c2=O
inactive: [1] -19.6% | [2] 1.45% | [3] 18.1% | [4] 18.2% | [5] -9.9% | [6] 2.35%

CCCCCCCCCCCCS(=O)(=O)CC(=O)O
inactive: [1] -8.65% | [2] 7.9% | [3] 8.15% | [4] -84.2% | [5] 29.4% | [6] 9.05%

COC(=O)C(Cc1ccccc1)NC(=O)C(Cc1ccccc1)NC(=O)CNC(=O)C(CSC(c1ccccc1)c1ccccc1)NC(=O)C(CSC(c1ccccc1)(c1ccccc1)c1ccccc1)NC(=O)OCc1ccccc1 (stereo not drawn) (Cbz-C(Trt)C(Benzhydryl)GFF-OMe; configuration not given here)
inactive: [1] -5.55% | [2] 25.4% | [3] 19% | [4] -14.9% | [5] -9.8% | [6] 28.1%

CO/N=C1\CC(NC(=O)CNC(=O)OC(C)(C)C)c2ccsc21 (stereo not drawn)
inactive: [1] 1.45% | [2] 5.9% | [3] 6.6% | [4] 4.3% | [5] -1.7% | [6] 28.4%

c1cnc(NC(Nc2cnccn2)C2CCCCC2)cn1
inactive: [1] -2.25% | [2] -1.55% | [3] -6.6% | [4] -20.9% | [5] 4.25% | [6] 1.35%

CCC(/C=N/Nc1ccc([N+](=O)[O-])cc1[N+](=O)[O-])(CC)CC
inactive: [1] -2.85% | [2] -8.75% | [3] -6.25% | [4] 0.25% | [5] -2.85% | [6] 6.8%

CCCCC1C2C(S(=O)(=O)c3ccccc3)=NOC2C=CN1C(C)=O (stereo not drawn)
inactive: [1] -6.4% | [2] -9% | [3] 1.55% | [4] 7.55% | [5] 3.25% | [6] 10.3%

CCNC1(C(N)=O)CCN(Cc2ccccc2)CC1
inactive: [1] -14.6% | [2] -55.8% | [3] -31.1% | [4] 5.1% | [5] -30.4% | [6] -22.7%

CCCCCc1cc(C(=O)NN)c2ccccc2n1
inactive: [1] -29.7% | [2] -25% | [3] -12.6% | [4] -15.8% | [5] 33.1% | [6] -12.8%

CCOC(=O)CCc1ccco1
inactive: [1] 3.15% | [2] -5.7% | [3] -4.45% | [4] 4.15% | [5] 9.1% | [6] 15.2%

COc1ccc(/C=C(/C#N)C(N)=O)c(OC)c1
inactive: [1] 1.85% | [2] -15.8% | [3] -34.1% | [4] -34.9% | [5] -31.8% | [6] 2.55%

O=[N+]([O-])c1ccc2c(c1)C(=Nc1ccccc1)c1cc([N+](=O)[O-])cc([N+](=O)[O-])c1-2
inactive: [1] 8.3% | [2] 5.65% | [3] 19.1% | [4] 21.1% | [5] 3.5% | [6] 13.4%

O=C(N/N=C\c1ccc(Cl)cc1Cl)C1CC1
inactive: [1] -19.8% | [2] -3.8% | [3] -7.6% | [4] -19.2% | [5] -19.3% | [6] -24.9%

O=C(NCc1ccccc1)NCN1CCOCC1
inactive: [1] 20.7% | [2] -0.85% | [3] 5.15% | [4] 0.45% | [5] 5.65% | [6] -11.3%

Cc1nc(-c2ccccc2)ncc1C(O)CN1CCCCC1 (stereo not drawn)
inactive: [1] -21.7% | [2] 25.6% | [3] 18.1% | [4] -43.2% | [5] 20.5% | [6] 2.25%

Cc1[nH]c2nccn2c(=O)c1CCCl
inactive: [1] 10.2% | [2] -14.7% | [3] 9.6% | [4] -13.2% | [5] -13.6% | [6] 7.1%

C/C(N=NC(=S)N1CCCC1)=C1\C=CC=CN1O
inactive: [1] 5.45% | [2] -8.35% | [3] 15.4% | [4] -5.6% | [5] 7.95% | [6] 22.9%

O=C(c1cccnc1)c1cc(-c2ccccn2)c(=O)n2ccccc12
inactive: [1] 0.7% | [2] 1.95% | [3] -13.6% | [4] -1.05% | [5] -15.8% | [6] -36.6%

CC1(C)C(CC(=O)O)CCCC1CC(=O)O (stereo not drawn)
inactive: [1] 12.2% | [2] 0.95% | [3] 4.15% | [4] 2.15% | [5] -11.4% | [6] 49.2%

CCOP(=O)(OCC)OCCCCn1cnc2c1c(=O)n(C)c(=O)n2C
inactive: [1] -32% | [2] -9.4% | [3] -15.7% | [4] -38% | [5] -2.65% | [6] -3.1%

COC(=O)c1ccc(Cc2ccc(C(=O)OC)o2)o1
inactive: [1] -9.05% | [2] 9.2% | [3] -5.25% | [4] -25.4% | [5] -8.35% | [6] -13.8%

CC1OC(C)(CCc2ccccc2)OC1C (stereo not drawn)
inactive: [1] 0.4% | [2] -46.8% | [3] 11.7% | [4] -12.2% | [5] -21.6% | [6] -8%

COc1ccc2c(Cc3ccccc3O)cncc2c1O
inactive: [1] 0.9% | [2] 2.25% | [3] -4.75% | [4] -3.5% | [5] -5.9% | [6] 14.8%

N#CCCn1ncc(C#N)c1N
inactive: [1] 3.4% | [2] -7.95% | [3] -1.5% | [4] -38.5% | [5] -2.5% | [6] 8.5%

O=C1CS/C1=C/c1ccccc1
inactive: [1] 11.4% | [2] -2.95% | [3] -15.2% | [4] -68.7% | [5] -7.85% | [6] -5.15%

COCOc1c(OC)c(C2(O)C(=O)N(C)c3ccccc32)c(OCOC)c(OC)c1C1(O)C(=O)N(C)c2ccccc21 (stereo not drawn)
inactive: [1] 0.9% | [2] 13.8% | [3] -14.9% | [4] -3.9% | [5] 0% | [6] 15.4%

CSc1ncnc2nn(C3OC(CO)C(O)C3O)cc12 (stereo not drawn)
inactive: [1] 8.1% | [2] 5.85% | [3] 6.25% | [4] 8.4% | [5] -9.6% | [6] -5.4%

N#CC12CCC(CC1)CC2Cl (stereo not drawn)
inactive: [1] -15.7% | [2] 8.45% | [3] 0.95% | [4] 4.4% | [5] 1.5% | [6] -12.7%

COC(=O)CCN(C)c1ccccc1
inactive: [1] -4.7% | [2] -0.55% | [3] -3.75% | [4] -8.15% | [5] 3.65% | [6] -7.5%

CC(=NNC(=S)Nc1cccc(C)c1)c1cccc(C(C)=NNC(=S)Nc2cccc(C)c2)n1
inactive: [1] 37.4% | [2] 41.2% | [3] 62.6% | [4] 29.1% | [5] 35.4% | [6] 47.2%

c1ccc(-n2nnc3c2CCCC3)cc1
inactive: [1] -3.2% | [2] -1.6% | [3] -6.1% | [4] -23.8% | [5] -25.6% | [6] -1.65%

Cc1cccc(O)c1
inactive: [1] -11.7% | [2] -9.8% | [3] -42% | [4] -16.4% | [5] -4.65% | [6] -39.2%

CS(=O)(=O)OCc1nnn(-c2ccccc2)c1COS(C)(=O)=O
inactive: [1] 7.2% | [2] -9.1% | [3] -3.5% | [4] -40.5% | [5] 11.5% | [6] -11.7%

CC(=O)N/C(=C\c1ccccc1)C(N)=O
inactive: [1] 9.9% | [2] 12.9% | [3] 1.2% | [4] 0.6% | [5] 36% | [6] 1.55%

NCCCCN(CCCN)Cc1ccccc1
inactive: [1] -4.8% | [2] -1.25% | [3] -17.1% | [4] 11.6% | [5] -4% | [6] -58.9%
